# Test results reported in PubChem BioAssay (NCATS).
# Results filed as inconclusive are left out. A call without a number means that no potency is given here. Values without a mark were called inactive. Calls of active or inactive are those of the source. Calls come from the whole dose curve; as a rule, active = well fitted inhibition curve with a large enough effect; inconclusive = small, poorly fitted or top-dose-only effect; inactive = no such curve, though single readings can be large or run the other way.
# System: Zika virus NS2B-NS3 protease (unlinked complex)
# Assay: Primary screen GU Rhodamine qHTS for Zika virus inhibitors: Unlinked NS2B-NS3 protease assay (AID 1347159); note: nearly all actives have a fitted effect of over 60% in size
# Details: Recombinant ZIKV NS2B-NS3 protease, Rhodamine110 substrate fluorescence; series mostly up to 107 µM
# How it was run: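 Enzyme 25 nM in Tris-HCl pH 8.0 + 0.01% Tween 20; compounds up to 114 microM, 15 min RT dark; + Rhod110 substrate 1.5 microM; read t0 and 15 min; delta fluorescence → % inhibition → 4-parameter Hill fit.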
# Potency is the fitted concentration of half-maximal effect.
Structure (SMILES),Potency,"activity change, negative = inhibition"
c1ccc(-c2oc3ncnc(NC[C@@H]4CCCO4)c3c2-c2ccccc2)cc1,inactive,
CCCCn1c(=O)n(Cc2ccccc2F)c(=O)c2[nH]c(Cc3ccc(NC(C)=O)cc3)nc21,inactive,
O=C(CO)N1CCC(c2[nH]nc(-c3ccc(Cl)cc3)c2-c2ccncn2)CC1,inactive,
COc1nc(C)cnc1NS(=O)(=O)c1cccnc1-c1ccc(-c2nnco2)cc1,inactive,
CC(C)CNc1ccnc(NCc2csc(-c3ccccc3)n2)n1,inactive,
O=C(CC12CC3CC(CC(C3)C1)C2)Nc1cccc2nc(NCCNCCO)ccc12,inactive,
COc1nccc(-c2c(-c3ccc(F)cc3)ncn2C2CCC(O)CC2)n1 (stereo unspecified),inactive,
CN1CCc2c(n(Cc3ccc(C(=O)NO)cc3)c3ccccc23)C1,inactive,
O=C(CCCN1CCN(c2ccc(F)cc2)CC1)NC1c2ccccc2CSc2ccccc21 (stereo unspecified),inactive,
Cn1c(=O)c(-c2c(Cl)cccc2Cl)cc2cnc(Nc3cccc(C(=O)O)c3)nc21,7.94 µM (active),
Fc1ccc(CNc2ncnc3ccc(F)cc23)cc1,inactive,
Clc1ccc(C2(c3ccc(-c4cn[nH]c4)cc3)CCNCC2)cc1,inactive,
CCc1cccc(CC)c1NC(=O)N1Cc2[nH]nc(NC(=O)c3ccc(N4CCN(C)CC4)cc3)c2C1,inactive,
Nc1ccc(-c2ccc3ncc4ccc(=O)n(-c5cccc(C(F)(F)F)c5)c4c3c2)cn1,inactive,
CN1C(=O)C(Cc2c[nH]c3ccccc23)NC1=S (stereo unspecified),inactive,
CCNC(=O)c1noc(-c2cc(C(C)C)c(O)cc2O)c1-c1ccc(CN2CCOCC2)cc1,inactive,

Structure (SMILES),Potency,"activity change, negative = inhibition"
CNC1CCC(N(Cc2cccc(-c3ccncc3)c2)C(=O)c2sc3ccccc3c2Cl)CC1 (stereo unspecified),inactive,
CCC(=O)N1CCN(c2ccc(-n3c(=O)ccc4cnc5ccc(-c6cnc7ccccc7c6)cc5c43)cc2C(F)(F)F)CC1,,-9.09% [at 19.1 µM]
CN[C@@H](C)[C@H]1[C@H](O)C[C@@]2(C)[C@@H]3CC[C@H]4C(C)(C)[C@@H](NC)CC[C@@]45C[C@@]35CC[C@]12C,,119% [at 19.1 µM]
Cc1cc(C(C)Nc2ccccc2)c2nc(N3CCOCC3)cc(=O)n2c1 (stereo unspecified),inactive,
CCN(CCO)CCCOc1ccc2c(Nc3cc(CC(=O)Nc4cccc(F)c4)[nH]n3)ncnc2c1,inactive,
CS(=O)(=O)c1ccc(C2=C(c3ccccc3)C(=O)OC2)cc1,inactive,
Cc1ccccc1-n1c(Cn2nc(-c3cccc(O)c3)c3c(N)ncnc32)nc2cccc(C)c2c1=O,inactive,
CCN1CCN(c2ccc(Nc3cc(N(C)C(=O)Nc4c(Cl)c(OC)cc(OC)c4Cl)ncn3)cc2)CC1,inactive,
CC1(C)CC(=O)c2c(C(F)(F)F)nn(-c3ccc(C(N)=O)c(NC4CCC(O)CC4)c3)c2C1 (stereo unspecified),inactive,
Cc1cnc(CNC(=O)c2c(=O)c3ccc(N4CCCN(C)CC4)nc3n3c2sc2ccccc23)cn1,,5.25% [at 19.1 µM]
CN1CCC(COc2cnc(-c3cccc(Cn4nc(-c5cccc(C#N)c5)ccc4=O)c3)nc2)CC1,inactive,
CN(C)CCOc1cc(-c2cn[nH]c2)ccc1NC(=O)C1COc2ccccc2O1 (stereo unspecified),inactive,
Cc1ccc2c(c1)c1c(n2CCc2ccc(C)nc2)CCN(C)C1,inactive,
Nc1ncnc2c1c(-c1cccc(OCc3ccccc3)c1)cn2C1CC(CN2CCC2)C1 (stereo unspecified),inactive,
NS(=O)(=O)c1cc(Cl)c(Cl)c(S(N)(=O)=O)c1,inactive,
